Assay results as given in the supplement of paper PMC6555819.

Key:
Assay in all cases: PBM binding z-score (relative to random genomic background probes); higher = stronger binding; sequences stand for … in GC…GCGATTGACAGCGTAGAATGAAGG
[1] = system: RARb homodimer (NR concentration 270 nM)
Method in brief: (§1)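 Ligand-free nuclear receptor dimers were applied to custom Agilent 4×180K protein-binding microarrays whose double-stranded probes carried direct-repeat seeds, single-nucleotide variants, half-site ablations and random human genomic background sequences in 34-nt variable regions. Incubation lasted 1 h. Binding z-scores were computed against the random background probes from regression-normalized fluorescence.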

[2] = system: RARg:RXRa (NR concentration 270 nM, RXRa partner concentration 90 nM)
Method in brief: as §1

[3] = system: RARg homodimer (NR concentration 270 nM)
Method in brief: as §1

[4] = system: RXRa DBDmut IVT, anti-RXR (DBD mutation: RXRa K156A/R161A, NR concentration 90 nM)
Method in brief: as §1

[5] = system: RXRa homodimer (NR concentration 180 nM)
Method in brief: as §1

[6] = system: THRa:RXRa (NR concentration 90 nM, RXRa partner concentration 90 nM)
Method in brief: as §1

[7] = system: THRa homodimer (NR concentration 90 nM)
Method in brief: as §1

[8] = system: VDR homodimer (NR concentration 270 nM)
Method in brief: as §1

Row | Sequence | PBM binding z-score [1] | PBM binding z-score [2] | PBM binding z-score [3] | PBM binding z-score [4] | PBM binding z-score [5] | PBM binding z-score [6] | PBM binding z-score [7] | PBM binding z-score [8]
1 | TCGAGTAGGTTAAGGGGGCATTCAGGGATGAAGA | 2.37 | 3.17 | 2.01 | 1.92 | 2.62 | 3.58 | 1.48 | 3.24
2 | CCGAGTAGGTTATGAGGGGGCATTCAGTGCGAAT | 2.32 | 2.98 | 2.83 | 1.66 | 1.95 | 3.88 | 1.86 | 3.74
3 | CTATGTAGGTTAAGGGTGTCATTCAGTTTGAAAG | 1.44 | 1.38 | 0.949 | 0.738 | 1.35 | 1.04 | 0.005 | 1.42
4 | CCTACTGGGCCAAGGTCATTGCTCAGTCAAAGCA | 3.23 | 3.53 | 2.97 | 1.25 | 2.85 | 3.42 | 2.02 | 3.2
5 | GCTGCTAGGTCAACTGATGGTCAGCTAGAGCTCG | 3.68 | 5.23 | 5.53 | 1.73 | 2.87 | 3.1 | 1.07 | 0.0219
6 | CGAACTAGGTCAGAACAGTACAGTGAAGGATGAT | 1.96 | 2.46 | 3.33 | 0.94 | 1.27 | 1.83 | 0.222 | 0.229
7 | CGAACTAGGTCGAAGGACAGTGAAAGGCGACGTA | 0.802 | 0.619 | 1.1 | 0.469 | 0.475 | 0.508 | -0.399 | -0.311
8 | TAGCCTAGGTCATGGGCCAGTTTACCACGCGAAC | 3.04 | 4.68 | 4.8 | 0.567 | 4 | 3.22 | 1.42 | 0.669
9 | CGTCAACGTTCAACTAAGGTAACGTAAAGCACGC | 0.8 | 0.496 | 0.603 | 0.449 | 0.587 | 3.84 | 1.68 | 0.137
10 | CGAACTAGGTCACCAGGACAGGGAAGAGGTTGGA | 3.18 | 4.35 | 4.97 | 1.23 | 2.96 | 3.26 | 1.9 | 0.549
11 | TCGAGTAGGTTACGGGGGCAATCAGGGATGAAGA | 2.12 | 3.25 | 2.36 | 1.52 | 2.73 | 3.4 | 0.675 | 2.03
12 | CGAACTAGGACATCCAGGACAGTGAATACATTGA | 0.243 | 0.252 | 0.695 | 0.592 | 0.0939 | 1.78 | 1.4 | 0.467
13 | CGAACTAGGTCACCAGGACAGTAAAGAGGTTGGA | 3.58 | 4.57 | 5.2 | 1.79 | 3.38 | 3.29 | 1.86 | 0.977
14 | CGAACTAGGTCACCAGCACAGTGAAGAGGTTGGA | 3.37 | 4.43 | 5.44 | 1.35 | 3.29 | 3.1 | 1.29 | 0.496
15 | CTACGTAGGTTAAGGGGGTCATTCAGTTTGAAAG | 3.61 | 5.6 | 4.1 | 1.87 | 6.27 | 3.9 | 1.23 | 6.07
16 | CGAACTAGGTCACCGGGACAGTGAAGAGGTTGGA | 3.62 | 4.73 | 5.23 | 1.41 | 3.62 | 3.75 | 1.79 | 0.333
17 | CGAACTAGGACACCAGGACAGTGAAGAGGTTGGA | 0.545 | 0.367 | 0.797 | 0.0708 | 0.0879 | 1.83 | 1.24 | 0.472

Row | Sequence | PBM binding z-score [1] | PBM binding z-score [2] | PBM binding z-score [3] | PBM binding z-score [4] | PBM binding z-score [5] | PBM binding z-score [6] | PBM binding z-score [7] | PBM binding z-score [8]
18 | CTATGTAGGTTGAGGGGGTCATTCAGTTTGAAAG | 3.8 | 5.4 | 4.34 | 2.5 | 5.59 | 4.05 | 3.08 | 6.14
19 | ATATGTAGGTCAGGGTCATTCAGAAAGTAGGGAA | 4.5 | 5.21 | 5.33 | 2.58 | 5.76 | 4 | 2.37 | 4.27
20 | TCGAGTAGGTTACGGGGGCATTAAGGGATGAAGA | 1.91 | 3.09 | 2.32 | 1.61 | 2.56 | 2.83 | 0.949 | 2.81
21 | GATTCAGGGTCAGCTAGAGGCCAGAGTATGGAAA | 3.87 | 7 | 5.09 | 1.93 | 4.72 | 3.52 | 1.01 | 0.938
22 | ATATGTAGGTTAAGGTCATTCAGAAAGTAGGGAA | 4.18 | 4.81 | 4.96 | 2.75 | 4.96 | 4.41 | 4.8 | 4.05
23 | ATATGTAGGTTAGGGTCATGCAGAAAGTAGGGAA | 3.55 | 4.44 | 3.61 | 2.02 | 5.67 | 4.25 | 3.53 | 2.78
24 | AGTCAAAGTTCACGAGGTAACGTAAGATTCAGCT | 4.91 | 6.34 | 7.02 | 4.45 | 6.24 | 3.61 | 1.34 | 3.84
25 | ATATGTAGGTTAGGGTCTTTCAGAAAGTAGGGAA | 0.963 | 0.711 | 0.651 | 0.741 | 0.743 | 1.51 | 1.22 | 0.739
26 | CCTGCTAGTTCAATGGTCAGCTAAAGCAGCTCGC | 1.18 | 0.412 | 0.679 | 2.42 | 0.154 | 0.222 | -0.395 | 0.706
27 | TCGAATAGGTTACGGGGGCATTCAGGGATGAAGA | 2.78 | 4.18 | 3.02 | 2.78 | 3.99 | 4.29 | 1.9 | 3.3
28 | CCGAGTAGGTAACGAGGGGGCATTCAGTGCGAAT | 1.62 | 1.9 | 1.27 | 0.932 | 1.21 | 2.73 | 0.519 | 3.01
29 | CAATCTAGGTCACAGAGGTCAAAGTCCGTGCGTA | 5.7 | 7.55 | 7.82 | 3.44 | 8.19 | 4.8 | 3.43 | 7.51
30 | TCGAGTACGTTACGGGGGCATTCAGGGATGAAGA | 1.42 | 1.46 | 0.926 | 3.21 | 1.25 | 3.59 | 0.925 | 4.32
31 | GCTTACGGGTCAAAGGTTATGGCATGAATAGAAT | 3.46 | 6.98 | 5.3 | 2.31 | 9.82 | 3.79 | 0.408 | 1.51
32 | CCGAGCAGGTTACGAGGGGGCATTCAGTGCGAAT | 2.17 | 3.02 | 2.4 | 1.56 | 2.21 | 3.81 | 0.885 | 3.5
33 | CCTACTGGGCCAAGGTCTTTGATCAGTCAAAGCA | 0.263 | -0.131 | -0.0886 | -1 | -0.568 | 0.0825 | -0.301 | -0.659
34 | CCGTGTAGGTTACGAGGGGGCATTCAGTGCGAAT | 2.58 | 3.76 | 3.23 | 1.74 | 2.46 | 4.03 | 1.23 | 3.94
